# Results reported in the supplement of paper PMC8728848.
# Only a selection was taken, and the strongest signals are over-represented in it overall.
# Key:
# Assay in all cases: glycan array binding signal (z-score within array); higher = stronger binding
# Conditions in all cases: glycan notation: IUPAC condensed, linker removed
# [1] = target: Fuc(a1-2)Gal(b1-3)GlcNAc(b1-3)[Neu5Ac(a2-6)Gal(b1-4)GlcNAc(b1-6)]Gal(b1-4)Glc
# Outline: (§1)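 From the Consortium for Functional Glycomics database, 3228 arrays were curated, keeping only those whose protein sequence was available. Binding is given as a within-array Z-score averaged across arrays sharing a protein sequence and across linkers. Negative Z-scores can be read as non-binding.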
# [2] = target: Fuc(a1-2)Gal(b1-4)GlcNAc(b1-2)Man
# Outline: as §1
# [3] = target: Fuc(a1-2)Gal(b1-4)GlcNAc(b1-3)Gal(b1-4)GlcNAc
# Outline: as §1
# [4] = target: Fuc(a1-2)Gal(b1-4)[Fuc(a1-3)]GlcNAc
# Outline: as §1
# [5] = target: Fuc(a1-2)Gal6S(b1-3)GlcNAc
# Outline: as §1
# [6] = target: Fuc(a1-2)Gal6S(b1-3)GlcNAc6S
# Outline: as §1
# [7] = target: Fuc(a1-2)[Gal(a1-3)]Gal(b1-4)Glc
# Outline: as §1
# [8] = target: Fuc(a1-2)[Gal(a1-3)]Gal(b1-4)GlcNAc(b1-3)[Fuc(a1-2)[Gal(a1-3)]Gal(b1-4)GlcNAc(b1-6)]GalNAc
# Outline: as §1
# [9] = target: Fuc(a1-2)[GalNAc(a1-3)]Gal(b1-4)GlcNAc(b1-3)Gal(b1-4)GlcNAc
# Outline: as §1
# [10] = target: Fuc(a1-2)[GalNAc(b1-3)]Gal
# Outline: as §1
# [11] = target: Fuc(a1-3)[Gal(b1-4)]GlcNAc(b1-3)Gal(b1-3)[Fuc(a1-4)]GlcNAc
# Outline: as §1
# [12] = target: Gal(b1-2)Gal
# Outline: as §1
# [13] = target: Gal(b1-3)GalNAc(a1-3)[Fuc(a1-2)]Gal(b1-4)Glc
# Outline: as §1
# [14] = target: Gal(b1-3)GlcNAc(b1-3)Gal(b1-4)GlcNAc(b1-3)Gal(b1-4)GlcNAc(b1-2)[Gal(b1-3)GlcNAc(b1-3)Gal(b1-4)GlcNAc(b1-3)Gal(b1-4)GlcNAc(b1-6)]Man(a1-6)[Gal(b1-3)GlcNAc(b1-3)Gal(b1-4)GlcNAc(b1-3)Gal(b1-4)GlcNAc(b1-2)Man(a1-3)]Man(b1-4)GlcNAc(b1-4)[Fuc(a1-6)]GlcNAc
# Outline: as §1
# [15] = target: Gal(b1-3)GlcNAc(b1-3)Gal(b1-4)[Fuc(a1-3)]GlcNAc
# Outline: as §1
# [16] = target: Gal(b1-3)[Fuc(a1-4)]GlcNAc(b1-3)Gal(b1-4)[Fuc(a1-3)]GlcNAc
# Outline: as §1
# [17] = target: Gal(b1-4)Gal
# Outline: as §1
# [18] = target: Gal(b1-4)GalNAc(b1-3)[Fuc(a1-2)]Gal(b1-4)GlcNAc
# Outline: as §1
# [19] = target: Gal(b1-4)Glc
# Outline: as §1
# [20] = target: Gal(b1-4)GlcNAc(b1-2)Man
# Outline: as §1
# [21] = target: Gal(b1-4)GlcNAc(b1-2)Man(a1-3)[Gal(b1-4)GlcNAc(b1-2)Man(a1-6)][Gal(b1-4)GlcNAc(b1-4)]Man(b1-4)GlcNAc(b1-4)[Fuc(a1-6)]GlcNAc
# Outline: as §1
# [22] = target: Gal(b1-4)GlcNAc(b1-2)Man(a1-3)[Man(a1-6)]Man(b1-4)GlcNAc(b1-4)GlcNAc
# Outline: as §1
# [23] = target: Gal(b1-4)GlcNAc(b1-2)[Gal(b1-4)GlcNAc(b1-4)]Man(a1-3)[Gal(b1-4)GlcNAc(b1-2)Man(a1-6)]Man(b1-4)GlcNAc(b1-4)GlcNAc
# Outline: as §1
# [24] = target: Gal(b1-4)GlcNAc(b1-2)[Gal(b1-4)GlcNAc(b1-4)]Man(a1-3)[GlcNAc(b1-4)][Gal(b1-4)GlcNAc(b1-2)[Gal(b1-4)GlcNAc(b1-6)]Man(a1-6)]Man(b1-4)GlcNAc(b1-4)GlcNAc
# Outline: as §1
# [25] = target: Gal(b1-4)GlcNAc(b1-3)Gal(b1-4)GlcNAc(b1-2)Man(a1-3)[Gal(b1-4)GlcNAc(b1-3)Gal(b1-4)GlcNAc(b1-2)Man(a1-6)]Man(b1-4)GlcNAc(b1-4)[Fuc(a1-6)]GlcNAc
# Outline: as §1
# [26] = target: Gal(b1-4)GlcNAc(b1-3)Gal(b1-4)GlcNAc(b1-2)[Gal(b1-4)GlcNAc(b1-3)Gal(b1-4)GlcNAc(b1-6)]Man(a1-6)[Gal(b1-4)GlcNAc(b1-3)Gal(b1-4)GlcNAc(b1-2)Man(a1-3)]Man(b1-4)GlcNAc(b1-4)GlcNAc
# Outline: as §1
# [27] = target: Gal(b1-4)GlcNAc(b1-3)Gal(b1-4)GlcNAc(b1-3)Gal(b1-4)GlcNAc
# Outline: as §1
# [28] = target: Gal(b1-4)GlcNAc(b1-6)GalNAc
# Outline: as §1
# [29] = target: Gal6S(b1-4)GlcNAc6S
# Outline: as §1
# [30] = target: GalNAc(b1-4)GlcNAc6S
# Outline: as §1
# [31] = target: GlcNAc(b1-2)Man(a1-3)[GlcNAc(b1-2)Man(a1-6)]Man(b1-4)GlcNAc(b1-4)[Fuc(a1-6)]GlcNAc
# Outline: as §1
# [32] = target: GlcNAc(b1-2)[GlcNAc(b1-6)]Man(a1-6)[GlcNAc(b1-2)Man(a1-3)]Man(b1-4)GlcNAc(b1-4)GlcNAc
# Outline: as §1
# [33] = target: GlcNAc(b1-2)[GlcNAc(b1-6)]Man(a1-6)[GlcNAc(b1-2)Man(a1-3)]Man(b1-4)GlcNAc(b1-4)[Fuc(a1-6)]GlcNAc
# Outline: as §1
# [34] = target: GlcNAc(b1-3)Gal(b1-4)GlcNAc(b1-3)Gal(b1-4)GlcNAc
# Outline: as §1
# [35] = target: GlcNAc(b1-3)Gal(b1-4)GlcNAc(b1-3)Gal(b1-4)GlcNAc(b1-2)[GlcNAc(b1-3)Gal(b1-4)GlcNAc(b1-3)Gal(b1-4)GlcNAc(b1-6)]Man(a1-6)[GlcNAc(b1-3)Gal(b1-4)GlcNAc(b1-3)Gal(b1-4)GlcNAc(b1-2)Man(a1-3)]Man(b1-4)GlcNAc(b1-4)[Fuc(a1-6)]GlcNAc
# Outline: as §1
# [36] = target: GlcNAc(b1-3)Gal(b1-4)GlcNAc(b1-3)Gal(b1-4)GlcNAc(b1-3)Gal(b1-4)GlcNAc(b1-2)Man(a1-3)[GlcNAc(b1-3)Gal(b1-4)GlcNAc(b1-3)Gal(b1-4)GlcNAc(b1-3)Gal(b1-4)GlcNAc(b1-2)Man(a1-6)]Man(b1-4)GlcNAc(b1-4)GlcNAc
# Outline: as §1
# [37] = target: GlcNAc(b1-3)Gal(b1-4)GlcNAc(b1-6)[GlcNAc(b1-3)]Gal(b1-4)GlcNAc
# Outline: as §1
# [38] = target: GlcNAc(b1-4)GlcNAc(b1-4)GlcNAc
# Outline: as §1
# [39] = target: Man(a1-2)Man(a1-6)[Man(a1-3)]Man(a1-6)[Man(a1-2)Man(a1-2)Man(a1-3)]Man(b1-4)GlcNAc(b1-4)GlcNAc
# Outline: as §1
# [40] = target: Man(a1-3)[Man(a1-6)]Man(a1-6)[Man(a1-2)Man(a1-3)]Man(b1-4)GlcNAc(b1-4)GlcNAc
# Outline: as §1
# [41] = target: Man(b1-4)GlcNAc
# Outline: as §1
# [42] = target: Neu5Ac(a2-3)Gal(b1-3)GlcNAc(b1-2)Man
# Outline: as §1
# [43] = target: Neu5Ac(a2-3)Gal(b1-3)[Fuc(a1-4)]GlcNAc
# Outline: as §1
# [44] = target: Neu5Ac(a2-3)Gal(b1-3)[Fuc(a1-4)]GlcNAc(b1-3)Gal(b1-4)[Fuc(a1-3)]GlcNAc
# Outline: as §1
# [45] = target: Neu5Ac(a2-3)Gal(b1-4)GlcNAc(b1-3)Gal
# Outline: as §1
# [46] = target: Neu5Ac(a2-3)Gal(b1-4)GlcNAc(b1-6)[Gal(b1-3)]GalNAc
# Outline: as §1
# [47] = target: Neu5Ac(a2-6)Gal(b1-4)Glc
# Outline: as §1
# [48] = target: Neu5Ac(a2-6)Gal(b1-4)GlcNAc(b1-2)Man(a1-3)[Man(a1-6)]Man(b1-4)GlcNAc(b1-4)GlcNAc
# Outline: as §1
# [49] = target: Neu5Ac(a2-6)Gal(b1-4)GlcNAc(b1-2)Man(a1-6)[Gal(b1-4)GlcNAc(b1-2)Man(a1-3)]Man(b1-4)GlcNAc(b1-4)GlcNAc
# Outline: as §1
# [50] = target: Neu5Ac(a2-6)Gal(b1-4)GlcNAc(b1-3)Gal(b1-4)GlcNAc
# Outline: as §1
# [51] = target: Neu5Ac(a2-6)Gal(b1-4)GlcNAc(b1-3)Gal(b1-4)GlcNAc(b1-3)GalNAc
# Outline: as §1
# [52] = target: Neu5Ac(a2-8)Neu5Ac(a2-3)Gal(b1-3)GalNAc(b1-4)[Neu5Ac(a2-3)]Gal(b1-4)Glc
# Outline: as §1
# [53] = target: Neu5Ac9Ac(a2-3)Gal(b1-4)GlcNAc
# Outline: as §1
# [54] = target: Neu5Gc(a2-3)Gal(b1-3)GlcNAc
# Outline: as §1
# [55] = target: Neu5Gc(a2-3)Gal(b1-4)GlcNAc(b1-3)Gal(b1-4)GlcNAc(b1-2)Man(a1-3)[Neu5Gc(a2-3)Gal(b1-4)GlcNAc(b1-3)Gal(b1-4)GlcNAc(b1-2)Man(a1-6)]Man(b1-4)GlcNAc(b1-4)GlcNAc
# Outline: as §1
# [56] = target: Neu5Gc(a2-3)Gal(b1-4)[Fuc(a1-3)]GlcNAc
# Outline: as §1
binder,measurement,setting,value
Mermaid2 (Stilbonema majum) (protein) MGSSHHHHHHSSGLVPRGSHMAASGWLRSPQGTVVKLYRRSLSWSKADEFCKDVDGRLVVDRTADMHLFLIKNVLKEKKSRVWVGLRRTAPHSRTWIWSDGTRQNEDDLNTNLWLRDEPNDAAGEEECALFMYSPWEKAWGLNDYLCRGGCRSYQFICEKGIR,glycan array binding signal (z-score),[1],0.333
same,glycan array binding signal (z-score),[2],1.76
same,glycan array binding signal (z-score),[3],-0.575
same,glycan array binding signal (z-score),[4],0.558
same,glycan array binding signal (z-score),[5],-0.388
same,glycan array binding signal (z-score),[6],4.48
same,glycan array binding signal (z-score),[7],-0.23
same,glycan array binding signal (z-score),[8],-0.477
same,glycan array binding signal (z-score),[9],-0.302
same,glycan array binding signal (z-score),[10],-0.551
same,glycan array binding signal (z-score),[11],-0.144
same,glycan array binding signal (z-score),[12],-0.539
same,glycan array binding signal (z-score),[13],3.31
same,glycan array binding signal (z-score),[14],4.69
same,glycan array binding signal (z-score),[15],-0.471
same,glycan array binding signal (z-score),[16],-0.152
same,glycan array binding signal (z-score),[17],6.71
same,glycan array binding signal (z-score),[18],0.467
same,glycan array binding signal (z-score),[19],-0.205
same,glycan array binding signal (z-score),[20],1.07
same,glycan array binding signal (z-score),[21],-0.652
same,glycan array binding signal (z-score),[22],3.75
same,glycan array binding signal (z-score),[23],0.034
same,glycan array binding signal (z-score),[24],-0.17
same,glycan array binding signal (z-score),[25],-0.278
same,glycan array binding signal (z-score),[26],5.21
same,glycan array binding signal (z-score),[27],0.308
same,glycan array binding signal (z-score),[28],-0.317
same,glycan array binding signal (z-score),[29],-0.12
same,glycan array binding signal (z-score),[30],4.64
same,glycan array binding signal (z-score),[31],0.316
same,glycan array binding signal (z-score),[32],-0.776
same,glycan array binding signal (z-score),[33],-0.217
same,glycan array binding signal (z-score),[34],-0.357
same,glycan array binding signal (z-score),[35],0.522
same,glycan array binding signal (z-score),[36],-0.346
same,glycan array binding signal (z-score),[37],-0.719
same,glycan array binding signal (z-score),[38],0.454
same,glycan array binding signal (z-score),[39],-0.4
same,glycan array binding signal (z-score),[40],0.111
same,glycan array binding signal (z-score),[41],5.41
same,glycan array binding signal (z-score),[42],-0.619
same,glycan array binding signal (z-score),[43],-0.173
same,glycan array binding signal (z-score),[44],3.06
same,glycan array binding signal (z-score),[45],-0.777
same,glycan array binding signal (z-score),[46],6.1
same,glycan array binding signal (z-score),[47],-0.397
same,glycan array binding signal (z-score),[48],-0.03
same,glycan array binding signal (z-score),[49],-0.551
same,glycan array binding signal (z-score),[50],-0.49
same,glycan array binding signal (z-score),[51],-0.709
same,glycan array binding signal (z-score),[52],-0.435
same,glycan array binding signal (z-score),[53],-0.505
same,glycan array binding signal (z-score),[54],-0.34
same,glycan array binding signal (z-score),[55],-0.883
same,glycan array binding signal (z-score),[56],3.71
